Where “and” joins values, the source holds several entries; their conditions need not be identical. Equal values may be shown once. The panel holds about 83,000 compounds, 20% with a hit somewhere; the sample as a whole holds those more often.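 Single-concentration screen, 48 h exposure, 96-well plates. Endpoint: percent growth. Below 10 = active.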 Calls of active or inactive are those of the source.
Tests used:
Experiment in all cases: NCI-60 one-dose screen, 48 h (100 = growth as untreated, 0 = no growth, -100 = all killed)
Details in all cases: 10 µM unless noted
SK-MEL-2 melanoma = test system: SK-MEL-2 melanoma
EKVX NSCLC = test system: EKVX NSCLC
SN12C renal = test system: SN12C renal
UO-31 renal = test system: UO-31 renal
TK-10 renal = test system: TK-10 renal
ACHN renal = test system: ACHN renal
CAKI-1 renal = test system: CAKI-1 renal
A498 renal = test system: A498 renal
CCRF-CEM leukemia = test system: CCRF-CEM leukemia
MOLT-4 leukemia = test system: MOLT-4 leukemia

Measured: growth

O=C(c1ccccc1)C1(Br)CCCCC1
inactive: SK-MEL-2 melanoma 104% | EKVX NSCLC 87.3% | SN12C renal 93.6% | UO-31 renal 82.2% | TK-10 renal 103% | ACHN renal 100% | CAKI-1 renal 89% | A498 renal 102% | CCRF-CEM leukemia 97.5% | MOLT-4 leukemia 103%

CCOC(=O)c1ccc(C(=N)N)cc1
inactive: SK-MEL-2 melanoma 113% | EKVX NSCLC 103% | SN12C renal 117% | UO-31 renal 91.8% | TK-10 renal 105% | ACHN renal 126% | CAKI-1 renal 97.6% | A498 renal 98.6% | CCRF-CEM leukemia 103% | MOLT-4 leukemia 109%

Cc1ccc(N)cc1S(=O)(=O)O
inactive: SK-MEL-2 melanoma 120% | EKVX NSCLC 109% and 105% | SN12C renal 103% and 106% | UO-31 renal 84.4% and 91.5% | TK-10 renal 75% and 135% | ACHN renal 101% and 118% | CAKI-1 renal 96.8% and 106% | A498 renal 113% | CCRF-CEM leukemia 60.6% and 109% | MOLT-4 leukemia 94.4%

O=C1c2ccccc2C(c2ccccc2)C1c1ccccc1 (configuration not stated)
inactive: SK-MEL-2 melanoma 91.1% | EKVX NSCLC 80.2% | SN12C renal 93.5% | UO-31 renal 79.4% | TK-10 renal 124% | ACHN renal 98% | CAKI-1 renal 72.3% | A498 renal 102% | CCRF-CEM leukemia 72.2% | MOLT-4 leukemia 87.8%

O=C(O)c1c2c(nc3ccccc13)Cc1ccccc1-2
inactive: SK-MEL-2 melanoma 109% and 122% | EKVX NSCLC 104% and 72.5% | SN12C renal 108% and 87% | UO-31 renal 73.6% and 63.6% | TK-10 renal 114% and 101% | ACHN renal 103% and 101% | CAKI-1 renal 98% and 86.2% | A498 renal 78.5% and 95.6% | CCRF-CEM leukemia 91.1% and 77.3% | MOLT-4 leukemia 96.2% and 114%

CCOP(=O)(OCC)/C(C#N)=C/c1c(C)[nH]c2ccccc12
inactive: SK-MEL-2 melanoma 99.2% | EKVX NSCLC 97.4% | SN12C renal 92% | UO-31 renal 72.8% | TK-10 renal 93.2% | ACHN renal 102% | CAKI-1 renal 51% | A498 renal 116% | CCRF-CEM leukemia 89.6% | MOLT-4 leukemia 97.9%

NC(=O)Cc1nc(O)cc(=O)[nH]1
inactive: SK-MEL-2 melanoma 102% | EKVX NSCLC 103% | SN12C renal 96.2% | UO-31 renal 95.4% | TK-10 renal 94% | ACHN renal 107% | CAKI-1 renal 99.2% | A498 renal 85.6% | CCRF-CEM leukemia 88.3% | MOLT-4 leukemia 95.6%

Cc1cc(O)c(C(C)C)cc1N=O
inactive: SK-MEL-2 melanoma 103% and 111% | EKVX NSCLC 101% and 102% | SN12C renal 95.7% and 105% | UO-31 renal 106% and 92.5% | TK-10 renal 101% and 99.7% | ACHN renal 95% and 91.5% | CAKI-1 renal 104% and 107% | A498 renal 94.8% and 95.5% | CCRF-CEM leukemia 90.3% | MOLT-4 leukemia 98.1%

Cn1c(-c2ccccc2)cc(=O)cc1-c1ccccc1
inactive: SK-MEL-2 melanoma 10.8% | EKVX NSCLC 121% | SN12C renal 92.6% | UO-31 renal 79% | TK-10 renal 91.5% | CAKI-1 renal 83.6% | A498 renal 106% | CCRF-CEM leukemia 79.8% | MOLT-4 leukemia 81.4%
active: ACHN renal 0.204%

O=c1[nH]nnc2cc(Cl)ccc12
inactive: SK-MEL-2 melanoma 121% and 144% | EKVX NSCLC 105% and 97.3% | SN12C renal 105% and 100% | UO-31 renal 70.5% and 76.3% | TK-10 renal 99.3% and 105% | ACHN renal 97.6% and 101% | CAKI-1 renal 92.2% and 95.8% | A498 renal 106% | CCRF-CEM leukemia 114% and 103% | MOLT-4 leukemia 104% and 95.9%

CCNC1=CC(=O)c2ncccc2C1=O
inactive: SK-MEL-2 melanoma 26.9% | EKVX NSCLC 72.6% | UO-31 renal 48.4% | TK-10 renal 83.6% | ACHN renal 59% | CAKI-1 renal 55.8% | A498 renal 80.8% | CCRF-CEM leukemia 76.7% | MOLT-4 leukemia 52.6%
active: SN12C renal -32.2%

O=c1[nH]c(=O)n(C2OC(CO)C(O)C2O)cc1I (configuration not stated)
inactive: SK-MEL-2 melanoma 124% | EKVX NSCLC 100% and 98.9% | SN12C renal 94.8% and 99% | UO-31 renal 77.7% and 87.1% | TK-10 renal 102% and 125% | ACHN renal 111% and 117% | CAKI-1 renal 95.9% and 97.9% | A498 renal 97.5% and 120% | MOLT-4 leukemia 84.8% and 111%

O=C(NC(CSSCC(NC(=O)OCc1ccccc1)C(=O)O)C(=O)O)OCc1ccccc1 (configuration not stated)
inactive: SK-MEL-2 melanoma 95.4% and 102% | EKVX NSCLC 94.8% | SN12C renal 83.3% and 105% | UO-31 renal 67.6% and 98% | TK-10 renal 59.4% | ACHN renal 88.6% and 98.9% | CAKI-1 renal 72.1% and 99.3% | A498 renal 68.2% and 99% | MOLT-4 leukemia 52.1% and 82%

Cc1nc(Nc2ccc(Cl)cc2)c2cnn(-c3ccccc3)c2n1
inactive: SK-MEL-2 melanoma 100% | EKVX NSCLC 91.3% | SN12C renal 102% | UO-31 renal 94.6% | TK-10 renal 95.4% | CAKI-1 renal 96.3% | A498 renal 83.5% | CCRF-CEM leukemia 26.1% | MOLT-4 leukemia 106%

NCCCCCC(=O)O
inactive: SK-MEL-2 melanoma 110% [middle of 4 runs] | EKVX NSCLC 109% [middle of 4 runs] | SN12C renal 107% [middle of 4 runs] | UO-31 renal 89.3% [middle of 4 runs] | TK-10 renal 115% and 104% and 98.9% | ACHN renal 103% [middle of 4 runs] | CAKI-1 renal 94% [middle of 4 runs] | CCRF-CEM leukemia 101% and 90.4% and 108% | MOLT-4 leukemia 105% and 88.6% and 108%

COc1ccc(C(=O)C(O)c2ccc(OC)cc2)cc1 (configuration not stated)
inactive: SK-MEL-2 melanoma 111% and 108% | EKVX NSCLC 107% and 110% | SN12C renal 113% and 112% | UO-31 renal 89.1% and 90.7% | TK-10 renal 102% and 107% | ACHN renal 109% and 112% | CAKI-1 renal 104% and 100% | A498 renal 97.4% and 104% | MOLT-4 leukemia 107% and 100%

CCCC(=O)Oc1ccc2ccccc2c1
inactive: SK-MEL-2 melanoma 104% | EKVX NSCLC 101% | SN12C renal 97% | UO-31 renal 76.8% | TK-10 renal 103% | ACHN renal 99% | CAKI-1 renal 103% | A498 renal 103% | MOLT-4 leukemia 92.3%

COC(=O)c1nc(N)nc(C(=O)OC)c1C(=O)c1ccc(F)cc1
inactive: SK-MEL-2 melanoma 105% | EKVX NSCLC 104% | SN12C renal 103% | UO-31 renal 92.4% | TK-10 renal 109% | CAKI-1 renal 96.1% | A498 renal 120% | CCRF-CEM leukemia 106% | MOLT-4 leukemia 156%

O=C1C=CC[C@H](/C=C/c2ccccc2)O1
11.4% (inactive) and 2.9% (active): CAKI-1 renal
55.6% (inactive) and 9.16% (active): SN12C renal
inactive: EKVX NSCLC 54.5% and 56.3% | UO-31 renal 38.8% and 41% | TK-10 renal 41.7% and 22.3%
active: SK-MEL-2 melanoma -21.8% and -43.1% | A498 renal -18.3% and -10.1% | MOLT-4 leukemia 3.44% and -22.1%
12.5% (inactive) and -3.54% (active): CCRF-CEM leukemia

COC(=O)CCOc1ccccc1
inactive: SK-MEL-2 melanoma 84% | EKVX NSCLC 96.6% | SN12C renal 110% | UO-31 renal 86.8% | TK-10 renal 108% | CAKI-1 renal 86.3% | A498 renal 83.9% | CCRF-CEM leukemia 95.2% | MOLT-4 leukemia 98.6%

CC(C)(C)OC(=O)CC1(O)CCCCC1
inactive: SK-MEL-2 melanoma 107% | EKVX NSCLC 102% | SN12C renal 100% | UO-31 renal 101% | TK-10 renal 99.6% | ACHN renal 105% | CAKI-1 renal 100% | A498 renal 84.6% | MOLT-4 leukemia 108%

COc1ccc(CCn2cnn3c(=O)c4ccccc4nc3c2=O)cc1OC
inactive: SK-MEL-2 melanoma 107% and 118% | EKVX NSCLC 106% | SN12C renal 107% and 101% | UO-31 renal 93.3% and 91.9% | TK-10 renal 114% and 106% | CAKI-1 renal 111% and 97.8% | A498 renal 90.6% and 129% | MOLT-4 leukemia 102% and 112%

CCc1ccccc1-n1[nH]c(C)c(C=N)c1=O
inactive: SK-MEL-2 melanoma 106% | EKVX NSCLC 104% | SN12C renal 106% | UO-31 renal 90% | TK-10 renal 103% | CAKI-1 renal 97.3% | A498 renal 112% | CCRF-CEM leukemia 102% | MOLT-4 leukemia 117%

Source: PubChem BioAssay (NCI)
